# Results from the supplement of paper PMC12282887.
# ± gives the standard deviation of the averaged measurements.
# System: E. coli BW25113 marRABp lux reporter
# Experiment: promoter activity interaction Z-score (Lux/OD deviation from empty-vector control); higher = stronger promoter induction by the compound
# Method: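 E. coli BW25113 (wild type or ΔmarA/ΔsoxS/Δrob) carrying pTU175 luxCDABE promoter reporters was grown in LB in 384-well plates at 37°C with each of 94 compounds at 4 two-fold concentrations, in biological duplicates. Luminescence and OD600 were read every 30 min for 12 h and integrated as AUC over 8 h (0-8 h WT, 1-9 h mutants). Lux AUC was divided by OD AUC; the interaction score is the residual of a Huber robust fit of each promoter against the empty-vector control, then Z-transformed per promoter.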
compound,measurement,setting,value
O=C(O)c1cn(C2CC2)c2cc(N3CCNCC3)c(F)cc2c1=O [Ciprofloxacin],promoter activity interaction Z-score,"0.0012 µg/ml, genetic background: wild type",-0.376 ± 0.019
same,promoter activity interaction Z-score,"0.0012 µg/ml, genetic background: ΔmarA",-0.0878 ± 0.24
same,promoter activity interaction Z-score,"0.0012 µg/ml, genetic background: Δrob",-0.0711 ± 0.075
same,promoter activity interaction Z-score,"0.0012 µg/ml, genetic background: ΔsoxS",0.251 ± 0.081
same,promoter activity interaction Z-score,"0.0025 µg/ml, genetic background: wild type",-0.228 ± 0.28
same,promoter activity interaction Z-score,"0.0025 µg/ml, genetic background: ΔmarA",-0.253 ± 0.031
same,promoter activity interaction Z-score,"0.0025 µg/ml, genetic background: Δrob",-0.0459 ± 0.41
same,promoter activity interaction Z-score,"0.0025 µg/ml, genetic background: ΔsoxS",0.188 ± 0.098
same,promoter activity interaction Z-score,"0.005 µg/ml, genetic background: wild type",-0.472 ± 0.005
same,promoter activity interaction Z-score,"0.005 µg/ml, genetic background: ΔmarA",-0.302 ± 0.12
same,promoter activity interaction Z-score,"0.005 µg/ml, genetic background: Δrob",-0.138 ± 0.072
same,promoter activity interaction Z-score,"0.005 µg/ml, genetic background: ΔsoxS",0.0987 ± 0.0052
same,promoter activity interaction Z-score,"0.0099 µg/ml, genetic background: wild type",2.5 ± 0.32
same,promoter activity interaction Z-score,"0.0099 µg/ml, genetic background: ΔsoxS",4.16
C[C@@H](O)[C@H]1C(=O)N2C(C(=O)O)=C(S[C@@H]3CN[C@H](C(=O)N(C)C)C3)[C@H](C)[C@H]12 [Meropenem],promoter activity interaction Z-score,"0.011 µg/ml, genetic background: wild type",-0.451 ± 0.26
same,promoter activity interaction Z-score,"0.011 µg/ml, genetic background: ΔmarA",-0.532 ± 0.041
same,promoter activity interaction Z-score,"0.011 µg/ml, genetic background: Δrob",-0.399 ± 0.031
same,promoter activity interaction Z-score,"0.011 µg/ml, genetic background: ΔsoxS",-0.178 ± 0.1
same,promoter activity interaction Z-score,"0.022 µg/ml, genetic background: wild type",-0.13 ± 0.065
same,promoter activity interaction Z-score,"0.022 µg/ml, genetic background: ΔmarA",-0.4 ± 0.097
same,promoter activity interaction Z-score,"0.022 µg/ml, genetic background: Δrob",-0.114 ± 0.41
same,promoter activity interaction Z-score,"0.022 µg/ml, genetic background: ΔsoxS",0.18 ± 0.22
same,promoter activity interaction Z-score,"0.044 µg/ml, genetic background: wild type",0.785
same,promoter activity interaction Z-score,"0.044 µg/ml, genetic background: ΔmarA",-0.754
same,promoter activity interaction Z-score,"0.044 µg/ml, genetic background: Δrob",1
same,promoter activity interaction Z-score,"0.044 µg/ml, genetic background: ΔsoxS",-0.0187
N[C@@H](C(=O)N[C@@H]1C(=O)N2C(C(=O)O)=C(Cl)CS[C@H]12)c1ccccc1 [Cefaclor],promoter activity interaction Z-score,"0.11 µg/ml, genetic background: wild type",-0.22 ± 0.046
same,promoter activity interaction Z-score,"0.11 µg/ml, genetic background: ΔmarA",-0.342 ± 0.017
same,promoter activity interaction Z-score,"0.11 µg/ml, genetic background: Δrob",0.00564 ± 0.3
same,promoter activity interaction Z-score,"0.11 µg/ml, genetic background: ΔsoxS",0.0816 ± 0.011
same,promoter activity interaction Z-score,"0.23 µg/ml, genetic background: wild type",0.101 ± 0.062
same,promoter activity interaction Z-score,"0.23 µg/ml, genetic background: ΔmarA",-0.215 ± 0.016
same,promoter activity interaction Z-score,"0.23 µg/ml, genetic background: Δrob",-0.0669 ± 0.059
same,promoter activity interaction Z-score,"0.23 µg/ml, genetic background: ΔsoxS",-0.244 ± 0.22
same,promoter activity interaction Z-score,"0.46 µg/ml, genetic background: wild type",-0.245 ± 0.15
same,promoter activity interaction Z-score,"0.46 µg/ml, genetic background: ΔmarA",0.298 ± 0.42
same,promoter activity interaction Z-score,"0.46 µg/ml, genetic background: Δrob",0.0148 ± 0.0067
same,promoter activity interaction Z-score,"0.46 µg/ml, genetic background: ΔsoxS",-0.145 ± 0.23
